Experimental data as given in ChEMBL document CHEMBL3988442, “University of Dundee, Small-Polar-MMV Screening Library” (2021).
Hit rate of the full screen: of about 53,000 compounds, about 900 (1.7%) showed an effect of 50% or more. This excerpt belongs to a sample that is enriched for strong results.

System: Mycobacterium tuberculosis
Assay: Cornell - Phenotypic assay to identify agents that inhibit growth of Mycobacterium tuberculosis
Format: functional
Design: scale not given: direction of the effect not stated beside the values
Conditions: 10 mM as filed; unlikely as a test dose

Compound | Percent Effect [%]
CNC(C)Cc1ccccc1Sc1ccc(O)cc1.Cl (configuration not stated) | 105.4
c1ccc(CCCN2CCCN(c3ncnc4[nH]ccc34)CC2)cc1 | 3.591
CCCn1nccc1C(=O)Nc1ncc(C)s1 | 29.79
CCn1nc(C)c2c1cnn2CC(=O)N1CCN(C)CC1 | 13.07
Cc1cc(N2CCOCC(Cc3ccc4[nH]ccc4c3)C2)ncn1 (configuration not stated) | 26.85
COc1cc(C2(C(=O)N3CCCC(n4cncn4)C3)CC2)ccc1C (configuration not stated) | 9.425
CCc1ccc(-c2ncc3c(n2)N(C)CCN(CCN(C)C)C3=O)cc1 | 13.52
CN1C[C@@H](C(=O)NC2CC2)[C@@]2(COc3ccc(F)cc3C2=O)C1 | -27.17
COCCN1CCC2(CC1)CN(C(=O)Cc1cccnc1)CCO2.O=C(O)C(F)(F)F.O=C(O)C(F)(F)F | 26.19
Cc1ccc(C(=O)N2CCSCC2)cc1NC(C)C | 8.4
Cc1ccc(-c2cc(CS(=O)(=O)NC3CCCNC3=O)on2)cc1 (configuration not stated) | -20.71
CCN(Cc1cccc(Cl)c1)Cc1ncc(C(C)(C)C)o1 | 0.2424
Nc1nc2nc(C3CCN(C(=O)c4cscn4)C3)ccc2s1 (configuration not stated) | -97.96
CC(C)c1sc(Br)nc1C(=O)NCc1cccnc1 | 16.15
COc1ccc(CNC(C)c2cccc(Cl)c2)c(OC)c1OC (configuration not stated) | -6.089
O=C(O)C(F)(F)F.O=C(O)C(F)(F)F.c1cncc(-c2ccc3c(c2)CCC32CCN(Cc3ccco3)CC2)c1 | 82.31
CCCN1CCN(C(=O)Nc2ccccc2Cl)[C@H]2CS(=O)(=O)C[C@H]21 | 2.165
CN(CCn1nc2ccccn2c1=O)CC(=O)NC1CC1 | -0.7088
CCC(NC(=O)NCC(=O)NC(C)C)c1cc(F)ccc1F (configuration not stated) | 5.032
Cc1nnc(N2CC[C@@H](OCC3CC3)[C@@H](Cc3ccccc3)C2)s1.O=C(O)C(F)(F)F | 81.09
CS(=O)(=O)N1CCCC(c2cccc(-c3ccccc3F)n2)C1 (configuration not stated) | 29.33
CC(NC(=O)N1CCNC(=O)CC1)c1ccc(OC(F)F)cc1 (configuration not stated) | -26.09
CC(C)c1cc(C(=O)N2CCN(c3ncc4c(n3)CCOC4)CC2)on1 | -0.8267

Compound | Percent Effect [%]
CC(=O)c1ccc(N2CCCC(CO)(Cc3ccccc3C)C2)nc1 (configuration not stated) | 13.02
COC(=O)[C@H](C)NC(=O)c1cc(-c2cccc(Cl)c2)no1 | 105.7
CCC1CN(CCCNS(C)(=O)=O)c2ccccc2O1 (configuration not stated) | 99.54
CC(C)c1nn(C)c(N(C)C)c1CNC1CCN(CC2CC2)CC1 | 58.14
COc1cc(CN2CC(=O)N(c3ccc(C)cc3)CC2C)cc(OC)c1 (configuration not stated) | 47.02
Cc1cccc(CN2C(=O)C[C@H]3[C@@H]2CCN3Cc2ccc(F)cc2)n1.O=C(O)C(F)(F)F.O=C(O)C(F)(F)F | 15.09
COC(=O)c1ccc(C(=O)NCC(O)c2cccn2C)cc1 (configuration not stated) | 64.24
Cc1cccnc1CN(C)C(C(=O)O)c1ccc(C(C)(C)C#N)cc1 (configuration not stated) | 37.7
Cc1cc(-c2ccnn2C)nc(C2CCN(S(C)(=O)=O)CC2)n1 | 31.8
Cc1ccc(CSc2nc(N)cc(NCC(=O)N3CCNCC3)n2)cc1 | -47.88
COc1cccc(CCC(=O)Nc2ccn(C)n2)c1OC | -2.109
Cn1ncc2c1CN(Cc1ccc(F)cc1)CC2COCC1CC1.O=C(O)C(F)(F)F.O=C(O)C(F)(F)F (configuration not stated) | -21.09
CS(=O)(=O)NCC1CCCN(C(=O)Nc2ccccc2N2CCCC2)C1 (configuration not stated) | 12.25
CC1CCCN(C(=O)c2nnn(-c3ccc(C(F)(F)F)cc3)n2)C1 (configuration not stated) | 77.62
CCOc1ccc(C(F)(F)F)cc1NC(=O)N1CCNC(=O)C1 | 13.57
Cc1ncsc1-c1cc(C(=O)NCCO)ccn1 | 0.2276
CCCc1ccc(CN2CCC3(CCC(=O)N(CCO)C3)CC2)o1 | 9.804
COC(=O)C(NC(=O)c1ccc(NC2CC2)nc1)c1ccccc1 (configuration not stated) | 107
CCN1CCCC(O)(c2nc(C)c(CCOc3ccccc3Cl)s2)CC1 (configuration not stated) | 12.65
O[C@@H]1C[C@H]2CN(Cc3ccccc3)[C@H](Cc3ccccc3)CN2C1 | 7.945
CNS(=O)(=O)c1cccc(S(=O)(=O)Nc2ncc(C)s2)c1 | 51.19
CC(=O)c1c(C)nn(CC(=O)Nc2ccc(Br)cc2)c1C | 109.5
CC(C)c1nc(-c2cc(C(=O)N3CCN(C)CC3)c3ccccn23)cs1.O=C(O)C(F)(F)F | -33.65

Compound | Percent Effect [%]
CC1Cc2cc(-c3cncn3CC(=O)NC(C)(C)C)ccc2N1C.Cl (configuration not stated) | -2.378
COC(=O)c1occc1Cn1cc(Br)cn1 | -5.91
CNC(=O)c1cnn2c(C3CCCN3)ccnc12 (configuration not stated) | -26.66
COc1ncc(-c2cc(NC3CCCC3)nc3[nH]ccc23)c(OC)n1 | 89.73
CS(=O)(=O)N1CCC(CNc2cc(Cl)ccc2C#N)CC1 | -6.261
COc1cc(C)c(S(=O)(=O)CC(=O)N(C)C(C)C)cc1OC | 1.501
Cc1ccccc1CN1CCCN(S(=O)(=O)N(C)C2CCCCC2)CC1 | 58.2
O=C(Nc1cccnn1)NC(CCCO)c1ccccc1 (configuration not stated) | -8.222
Cc1cc(-c2ccc(=O)n(CCNC(=O)C3CC3)n2)c(C)o1 | 55.53
CC(NC(=O)NCc1ccccc1F)(C(=O)O)c1ccco1 (configuration not stated) | -0.26
Cc1ccc(Oc2cc(F)ccc2O[C@@H]2CCC[C@@H](N)[C@H]2O)cc1 | 30.66
Cc1csc(C(Cc2ccsc2)NC(=O)c2cc(=O)n(C)c(=O)n2C)n1 (configuration not stated) | -13.69
Cc1cc(C)nc(Nc2nccnc2C2CCCN(C(CO)CO)C2)n1 (configuration not stated) | 36.66
CC(C)CC(=O)N1CC(=O)N(Cc2ccco2)CC(O)C1 (configuration not stated) | -16.35
Cc1noc(C)c1CN(C)Cc1csc(-c2ccc(F)cc2)n1 | 39.26
COc1c(CNCc2nnc3n2CCCCC3)c(C)nn1C.Cl | 31.65
Cc1ccc(C2CSCCN2C(=O)c2cc(C(N)=O)cs2)o1 (configuration not stated) | 23.87
COCc1nc(CNc2cccc(-c3csc(C)n3)c2)cs1 | 38.18
O=C(NCc1ccccc1Cn1cncn1)C1CCCC1 | 0.5526
CCC(=O)c1ccccc1NN1c2ccccc2C(=O)C1(C)OC (configuration not stated) | 13.72
COc1ncc(C(=O)NCc2ccc(Br)cc2)cn1 | 25.41
COc1c(CNC2CCOc3ccccc32)c(C)nn1C (configuration not stated) | 23.56
COCc1nc2cc(NCc3nc(C)cs3)ccc2o1 | 107.4

Compound | Percent Effect [%]
O=C(O)c1cc(/C=C/c2ccc3ccccc3c2)ncn1 | 74.73
COc1ccc2[nH]cc(-c3ccnc(NC4CCCC4)n3)c2c1 | 104.1
NC(=O)CSCC(=O)NCC1CCCC1 | -10.13
CCc1cc(=O)[nH]c2nnc(SCC(=O)OC)n12 | -7.031
CN(Cc1ccc(CCC(C)(C)O)cc1)CC1(CO)CC1 | 3.977
CCn1cc(CN2C[C@@H]3CCCN3C[C@H]2CCSC)c(C)n1 | -15.91
CC(C)c1ncncc1C(=O)N1CCN(Cc2ccsc2)CC1 | 5.12
CC(C)c1cc(C(=O)N2CCN(c3ccc(F)c(Cl)c3)CC2)n(C)n1 | 54.92
Cc1ncncc1-c1ccnc(N)n1 | 1.831
COc1ccc(-n2ccc(CNCc3ccc(OC)c(O)c3)n2)cc1 | 31.15
COCC(=O)N1CCCC(c2nc(N)ncc2-c2cccc(F)c2)C1 (configuration not stated) | 3.898
NC(=O)C1CCCN(c2ccc(CNC(=O)c3cnsn3)cc2)C1 (configuration not stated) | -38.73
COc1ccc(OC)c(Sc2ncccc2C(=O)NCCSC)c1 | -9.266
CO[C@@H]1CCN(Cc2nccs2)C[C@@H]1Cc1cccc(C)c1.O=C(O)C(F)(F)F | 58.64
O=C(COc1coc(CN2CCCCC2)cc1=O)c1ccc(Cl)cc1 | 53.44
Cc1ccccc1CNC(=O)CNc1ccc(OC2CCOC2)cc1 (configuration not stated) | 74.57
Nc1cccnc1N1CCN(c2ccccc2)CC1 | 11.1
Cc1nn(C)c2nc(NCCCN3CCCC(CO)C3)sc12 (configuration not stated) | 5.889
N#Cc1cccc(S(=O)(=O)Nc2c(F)cccc2N2CCCC2)c1 | 53.51
Cc1cc(C(C)(O)CNC(=O)OC(C)(C)C)c(C)o1 (configuration not stated) | 14.94
CC(C)(C)c1cc(NC(=O)CNC2CCc3ncnn3C2)on1 (configuration not stated) | -1.762
CCc1nc(CNC2CCN(c3ccc(OC)cc3)CC2)cs1 | 27.61
CCOc1ccccc1-n1c(C2CC(=O)N(C)C2)n[nH]c1=O (configuration not stated) | -16.7

Compound | Percent Effect [%]
O=c1[nH]c(CCN2CCN(CC(F)(F)F)CC2)nc2ccccc12 | 106.7
c1ccc(-c2cc(CN3C[C@@H]4CC[C@H](C3)N(CC3CCC3)C4)on2)cc1 | 96.75
COC(=O)C(NC(=O)c1ccc(N(C)C)nc1)c1ccccc1 (configuration not stated) | 107.9
CCNCCOc1ccc(-c2cc(N)nc3[nH]ccc23)cc1 | 21.99
COc1nccnc1-c1cc(NC2CCNCC2)nc2[nH]ccc12 | 48.16
COc1cc(NCc2ncc[nH]2)ccc1Br | -5.052
O=c1[nH]c(CN2CCN(CC(F)(F)F)CC2)nc2ccccc12 | 9.356
CC(C)c1nc(CSc2nnc(C3CC3)n2CC(N)=O)no1 | 15.19
CC(C)c1ccc(NS(=O)(=O)CC2=NC(=O)n3cccc3C2=O)cc1 | 59.8
COCC1CCN(C(=O)c2cn(Cc3ccccc3F)nn2)CC1 | 25.9
CCC(CO)NCc1ccc(-c2ccc(F)c(Cl)c2)o1.Cl (configuration not stated) | 48.48
CCNc1ncc(C(=O)NCc2cccc(OC(F)(F)F)c2)cn1 | 27.01
CNC(=O)c1ccc(C2CN(C(=O)c3scnc3C)CCO2)nc1 (configuration not stated) | -17.28
CNC(=O)c1sc2ccccc2c1C1CCN(c2nc(C)cc(C)n2)C1 (configuration not stated) | 14.17
COC(=O)COn1c(OC)nc2ccccc2c1=O | 32.68
CN1CCC(NC(=O)Nc2ccc(Br)c(F)c2)C1=O (configuration not stated) | 8.703
Cc1cc(C[C@@H]2COC[C@H]2NCc2ccc(C)c(C)c2)on1.O=C(O)CC(O)(CC(=O)O)C(=O)O | -9.136
CCNC(=O)CCc1c(C)nc2cc(O)nn2c1C | 3.574
C[S+]([O-])c1nncn1CC(=O)c1ccc2c(c1)CCO2 (configuration not stated) | 2.009
Cc1noc(CN(Cc2ccc3c(c2)OCO3)C2CCCC2)n1 | 4.979
